Six sequences from article PMC8384837, “Expanding the binding specificity for RNA recognition by a PUF domain” can be followed below.

Substitutions are numbered along the chain they refer to.

What all share (assay): yeast three-hybrid, YBZ-1, SC-Leu-His + 0.5 mM 3-AT, 4 days
What all share (details): tags: N-Gal4 AD-HA kept; label: inside an RPR1-promoter hybrid RNA with tandem MS2 sites; ssRNA

Test [1] deals with T1, PUM1 PUF domain R6-SWD R7-NPG (Homo sapiens, UniProt Q14671 828-1176, N1043S;Y1044W;Q1047D;S1079N;N1080P;E1083G).
T1 sequence: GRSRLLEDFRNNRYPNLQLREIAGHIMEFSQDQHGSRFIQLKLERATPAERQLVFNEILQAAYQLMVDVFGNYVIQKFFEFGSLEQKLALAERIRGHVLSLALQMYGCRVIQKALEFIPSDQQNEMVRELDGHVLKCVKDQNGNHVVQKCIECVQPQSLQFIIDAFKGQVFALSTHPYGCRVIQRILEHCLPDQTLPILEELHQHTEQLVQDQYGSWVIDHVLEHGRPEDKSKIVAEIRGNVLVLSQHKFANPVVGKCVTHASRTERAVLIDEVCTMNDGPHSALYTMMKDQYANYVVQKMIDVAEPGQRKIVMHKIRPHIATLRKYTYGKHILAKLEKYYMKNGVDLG
An outline of the steps:
(§1)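 Each repeat of the Pumilio-1 PUF domain was randomized at its three base-contacting residues, and these libraries were co-expressed from a centromeric plasmid with matching RNA elements in strain YBZ-1. After four days on SC-Leu (input) or SC-Leu-His + 0.5 mM 3-AT (selection), the repeat regions were PCR-amplified and Illumina-sequenced. The interaction score compares variant frequency between input and selection as a log change, computed in log2 with a pseudocount of 1 for absent variants.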

The target of a further test is PUM1 PUF domain R5-GKH (Homo sapiens, UniProt Q14671 828-1176, C1007G;R1008K;Q1011H). In a few lines:
as §1

Another test concerns the target PUM1 PUF domain R5-RYT (Homo sapiens, UniProt Q14671 828-1176, C1007R;R1008Y;Q1011T). An outline of the steps:
as §1

For another test, the target named is PUM1 PUF domain R5-NDG (Homo sapiens, UniProt Q14671 828-1176, C1007N;R1008D;Q1011G). An outline of the steps: as §1
For a further test, the target named is PUM1 PUF domain R8-SWE (Homo sapiens, UniProt Q14671 828-1176, N1122S;Y1123W;Q1126E). An outline of the steps: as §1
For a further test, the target named is PUM1 PUF domain R3-RAA (Homo sapiens, UniProt Q14671 828-1176, C935R;R936A;Q939A). In a few lines:
as §1

The target in a further test is PUM1 PUF domain R4-EHA (Homo sapiens, UniProt Q14671 828-1176, N971E;Q975A). In a few lines: as §1
For the next test, the target named is T2, PUM1 PUF domain R6-MYL (Homo sapiens, UniProt Q14671 828-1176, N1043M;Q1047L).
T2 sequence: T1 sequence with S216M, W217Y, D220L, N252S, P253N, G256E
In a few lines:
as §1

Another test has as its target PUM1 PUF domain R4-LHW (Homo sapiens, UniProt Q14671 828-1176, N971L;Q975W). In a few lines: as §1
A further test addresses T3, PUM1 PUF domain R6-KFS (Homo sapiens, UniProt Q14671 828-1176, N1043K;Y1044F;Q1047S).
T3 sequence: T1 sequence with S216K, W217F, D220S, N252S, P253N, G256E
An outline of the steps: as §1

For “GGCUAGAACUAGUGGAUCCCCCGGCGCCCGGCGGCUCGAGCCCGGGUAAGUUGAAAUAGUCUGCAUGCCGCCGGGCGCCAUGCCUGCAGGUCGACUCUAGAAAACAUG”, in test [1], the binding signal was 5.9 log2 enrichment (interaction score).
Take “GGCUAGAACUAGUGGAUCCCCCGGCGCCCGGCGGCUCGAGCCCGGGUAAGUGUUAAUAGUCUGCAUGCCGCCGGGCGCCAUGCCUGCAGGUCGACUCUAGAAAACAUG”: the results for the binding signal with PUM1 PUF domain R5-GKH, with PUM1 PUF domain R5-RYT and with PUM1 PUF domain R5-NDG were 3.15 log2 enrichment (interaction score), 3.93 log2 enrichment (interaction score) and 3.34 log2 enrichment (interaction score), respectively.
Consider “GGCUAGAACUAGUGGAUCCCCCGGCGCCCGGCGGCUCGAGCCCGGGUAAGCGUAAAUAGUCUGCAUGCCGCCGGGCGCCAUGCCUGCAGGUCGACUCUAGAAAACAUG”, for which the binding signal with PUM1 PUF domain R8-SWE was 2.43 log2 enrichment (interaction score).
With “GGCUAGAACUAGUGGAUCCCCCGGCGCCCGGCGGCUCGAGCCCGGGUAAGUGUAAUUAGUCUGCAUGCCGCCGGGCGCCAUGCCUGCAGGUCGACUCUAGAAAACAUG”, the binding signal in the test with PUM1 PUF domain R3-RAA is 3.66 log2 enrichment (interaction score).
Regarding “GGCUAGAACUAGUGGAUCCCCCGGCGCCCGGCGGCUCGAGCCCGGGUAAGUGUAUAUAGUCUGCAUGCCGCCGGGCGCCAUGCCUGCAGGUCGACUCUAGAAAACAUG”, the binding signal with PUM1 PUF domain R4-EHA was 2.96 log2 enrichment (interaction score).
As to “GGCUAGAACUAGUGGAUCCCCCGGCGCCCGGCGGCUCGAGCCCGGGUAAGUGUAAAUAGUCUGCAUGCCGCCGGGCGCCAUGCCUGCAGGUCGACUCUAGAAAACAUG”, the binding signal was 1.24 log2 enrichment (interaction score) with PUM1 PUF domain R5-RYT, 4.67 log2 enrichment (interaction score) in the test with PUM1 PUF domain R6-MYL, 3.75 log2 enrichment (interaction score) with PUM1 PUF domain R4-LHW and 3.11 log2 enrichment (interaction score) in the test with PUM1 PUF domain R6-KFS.
